According to PubChem BioAssay AID488835 (Broad Institute, 2010):
The whole screen tested about 1,400 compounds, of which about 140 (10%) were called active.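 How the source made its calls: active means Half-maximal inhibitory dose from the fit at or below ten times the top valid tested dose; inconclusive means Invalid fit, or flat curve showing 30 to 70% inhibition; inactive means the rest.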 A selection follows. Measured potencies and affinities stand elsewhere.

What follows are compounds tested against Lysine-specific demethylase 4C (Homo sapiens) (UniProt Q9H3R0) (assay: GASC-1 (JMJD2C) histone demethylase inhibitors, dose response, biochemical, DELFIA europium, cherry-picked samples (AID 488835;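 further: signal is the H3K9me2 demethylation product detected by a dimethyl-specific antibody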)). Settings: GST-JMJD2C(1-420), H3K9me3 demethylation; series mostly up to 6 µM.
Lysine-specific demethylase 4C (Homo sapiens), sequence (Q9H3R0 1-420 limits assumed): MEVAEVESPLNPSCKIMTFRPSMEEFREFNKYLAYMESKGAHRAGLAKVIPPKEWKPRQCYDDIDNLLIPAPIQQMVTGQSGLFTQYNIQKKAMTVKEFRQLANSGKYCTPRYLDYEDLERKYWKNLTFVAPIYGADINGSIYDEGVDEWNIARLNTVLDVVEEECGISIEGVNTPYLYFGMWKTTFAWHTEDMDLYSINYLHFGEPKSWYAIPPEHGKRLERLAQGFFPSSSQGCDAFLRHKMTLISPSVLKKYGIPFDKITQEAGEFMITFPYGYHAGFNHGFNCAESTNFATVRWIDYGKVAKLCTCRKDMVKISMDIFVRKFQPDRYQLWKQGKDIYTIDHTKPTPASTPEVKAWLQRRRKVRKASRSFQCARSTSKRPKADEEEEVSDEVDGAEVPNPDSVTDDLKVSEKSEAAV

outcome, inactive:
COc1ccc(C(=O)OCC(=O)c2ccccc2)cc1S(=O)(=O)N1CCOCC1, Cc1cc(C(=O)OCc2nnc(-c3ccccc3)o2)c(C)n1-c1ccccc1, Cc1ccc(C2CC(c3cccc(Br)c3)Nc3nnnn32)cc1 (stereo unspecified), Cc1cc(N(CN2CCCC2=O)C(=O)c2ccc(F)cc2)no1, COC(=O)[C@]1(C)N[C@H](CN(C)C(=O)NC(C)C)[C@@H]2C(=O)N(Cc3ccccc3)C(=O)[C@@H]21, COc1ccc(NC(=O)Nc2ccc3c(c2)C(=O)N([C@H](C)CO)C[C@H](C)[C@@H](CN(C)S(=O)(=O)c2cccs2)O3)cc1, CC(C)NC(=O)Nc1ccc2c(c1)C(=O)N([C@H](C)CO)C[C@@H](C)[C@@H](CN(C)C(=O)NC1CCCCC1)O2, CCCn1nnnc1SCC(=O)NNC(=O)c1ccco1, CCCn1c(SCC(=O)Nc2c(C)cccc2CC)nnc1C(C)C, Cc1cc(OC(=O)N2CCOCC2)cc(C)c1Cl, CC1CN(Cc2ccccc2)c2nc3c(c(=O)n(C)c(=O)n3C)n2C1 (stereo unspecified), OC1(c2cccc(F)c2)CCN(Cc2ccncc2)CC1, COc1ccc(CCC(=O)Nc2sccc2C#N)cc1, CCOC(=O)CNC(=O)CNC(=O)c1ccc(OC)cc1, COc1ccc(CCNC(=O)COC(=O)c2ccc(Br)o2)cc1, COc1cc(-c2nc(-c3cccc(C)c3)no2)cc(OC)c1OC, Cc1[nH]n2c(=O)c3c(nc2c1-c1ccccc1)CCCC3, CCOC(=O)C1=C(C)NC(=O)NC1c1ccc(Br)s1 (stereo unspecified), CCOC(=O)C1=C(c2ccccc2)NC(=O)NC1c1ccc(O)c(OCC)c1 (stereo unspecified), O=C(c1cccc(-n2cccc2)c1)N1CCN(S(=O)(=O)c2c(F)cccc2F)CC1, CC(=O)N1CCN(c2ccc([N+](=O)[O-])c(-n3nc(C)cc3C)c2)CC1, Cc1ccc(S(=O)(=O)NC(=O)NC(C)Cc2ccccc2)cc1 (stereo unspecified), COc1ccc(NC(=O)N(C)C[C@H]2Oc3c(NS(=O)(=O)c4cn(C)cn4)cccc3C(=O)N([C@H](C)CO)C[C@@H]2C)cc1, Nc1ncnc2c1ncn2[C@@H]1O[C@H](CNCC#Cc2ccccc2)[C@@H](O)[C@H]1O, C=CCn1c(O)c(N=Nc2ccccc2C)c2ccccc21, C=CCn1c(-c2cccc3ccccc23)n[nH]c1=S, c1ccn2c(SCc3cn4ccsc4n3)nnc2c1, CCOc1cccc(C2C(C(=O)c3ccco3)=C(O)C(=O)N2Cc2ccncc2)c1 (stereo unspecified), CCC(C)(C)NC(=O)C(c1cccn1C)N(Cc1ccc(OC)cc1)C(=O)Cn1nnc2ccccc21 (stereo unspecified), O=C(Oc1cccc(NC(=O)c2ccco2)c1)c1cccc(S(=O)(=O)N2CCCC2)c1, Cc1cc(-n2c(SCC(=O)NCc3cccs3)nc3n[nH]c(C)c3c2=N)ccc1Cl, O=c1[nH]c(S)nc2sc3c(c12)CCCC3, CCOC(=O)C1=C(C)NC2=C(C(=O)CCC2)C1c1coc2ccccc2c1=O (stereo unspecified), COc1ccc(CCNC(=O)c2ccccc2Cl)cc1OC, CCOc1cc(CN2CCN(CCc3ccccc3)C(CCO)C2)ccc1OC (stereo unspecified), CCc1ccc(NC(=O)N(CCN2CCOCC2)C2CCN(C(C)=O)CC2)cc1, Cc1nnc(SCc2nnc(-c3ccccc3)o2)n(N)c1=O, COc1ccc(NC(NC(=O)c2cccnc2)C(Cl)(Cl)Cl)cc1 (stereo unspecified), CCCC(=O)Nc1nn(C)c2nc3c(C)cccc3cc12, O=C(COc1ccc(NC(=O)c2ccccc2)cc1)c1ccccc1, C[C@@H]1CC[C@]2(C(=O)O[C@@H]3O[C@H](CO)[C@@H](O)[C@H](O)[C@H]3O)CC[C@]3(C)C(=CCC4[C@@]5(C)C[C@@H](O)[C@H](O)[C@@](C)(C(=O)O[C@@H]6[C@H](O)C[C@@]7(C)C(CC[C@]8(C)C7CC=C7[C@H]9[C@](C(=O)O[C@@H]%10O[C@H](CO)[C@@H](O)[C@H](O)[C@H]%10O)(CC[C@@H](C)[C@@]9(C)O)CC[C@]78C)[C@@]6(CO)C(=O)O)C5CC[C@]43C)[C@@H]2[C@]1(C)O (stereo partly specified), Cc1cccc(C(=O)NCC(c2ccco2)N2CCc3ccccc32)c1 (stereo unspecified), COc1ccc(Nc2ncnc3sc(-c4ccccc4)cc23)cc1OC, COc1ccccc1Cc1nnc(NC(=O)C2CCN(C(=O)c3ccco3)CC2)s1, CCN(C[C@H]1N[C@@](C)(C(=O)OC)[C@H]2C(=O)N(C)C(=O)[C@@H]12)C(=O)Nc1ccc(C)cc1, CCCCN(CC)S(=O)(=O)c1ccc(C(=O)Nc2nnc(COC)o2)cc1, O=C(NCc1cccc(Cl)c1)c1ccc2c(c1)OCO2, Cc1cc(C)nc(NC(N)=NC(C)c2ccccc2)n1 (stereo unspecified), CCn1c(O)c(N=NC2=NC(=O)CS2)c2ccccc21, O=C(CCSCc1ccccc1F)NCCc1ccccc1, Cc1noc(C)c1S(=O)(=O)N(C)C[C@H]1Oc2c(NC(=O)Nc3ccc(C(F)(F)F)cc3)cccc2C(=O)N([C@H](C)CO)C[C@@H]1C, Cc1ccc(C(=O)N2CCN(c3ccc(Cl)cc3)CC2)cc1, COc1cccc(NC(=O)CCN2C(=O)C3CC=CCC3C2=O)c1 (stereo unspecified), NC(=O)Cn1nc([N+](=O)[O-])nc1Oc1ccccc1F, S=C(NCc1ccco1)Nc1cccc(Cl)c1, O=C(NCc1ccccc1)c1ccc2c(c1)OCCO2, Cc1noc(C)c1NC(=O)Nc1cccc2c1O[C@H](CN(C)C(=O)Nc1ccc3c(c1)OCO3)[C@@H](C)CN([C@H](C)CO)C2=O, Cc1[nH]n(-c2ccccc2)c(=O)c1N=Nc1nccs1, CCOC(=O)N1CCc2c(sc3nc4n(c(=O)c23)N=C(C)CS4)C1, COc1ccc(CN(Cc2nc3ccccc3c(=O)[nH]2)C(=O)NC2CCCCC2)cc1, NC(=O)C1CCN(C(=O)c2ccc(Oc3cc(Cl)cc(Cl)c3)o2)CC1, COc1ccccc1-n1cnnc1SCC(=O)Nc1ncc(Cl)cc1Cl, O=[N+]([O-])c1cc(Cl)ccc1Nc1ccccc1, O=C(COC(=O)c1ccc(O)cc1)Nc1ccc(Cl)cc1, COc1ccccc1NC(=O)c1cccs1, COc1ccccc1NC(=O)COC(=O)/C=C/c1cccs1, CC(=O)Nc1ccc(NC(=O)C2CCN(C(=O)c3cccs3)CC2)cc1, O=C(NCC1CCCO1)C(c1ccc(F)cc1)N(CCCN1CCOCC1)C(=O)c1ccc(-c2ccccc2)[nH]1 (stereo unspecified), COCCn1c(C(C)C)nc2sc3ccccc3c(=O)c2c1=O, COC(=O)CNS(=O)(=O)c1ccc(C)cc1, COC(=O)[C@]1(C)N[C@H](CN(C)C(=O)Nc2ccc(C)cc2)[C@@H]2C(=O)N(Cc3ccccc3)C(=O)[C@@H]21
